From the supplement of paper PMC13094657 come the findings set out here.

For assay [1], the system named is MDA-MB-231. The assay is described as follows: cell viability relative to vehicle unstimulated control (fraction); higher = more viable cells. The settings on record: pre-treatment time: 18 h then 24 h IFNg/TNF.
In assay [2] the test system is MDA-MB-231. The assay is described as follows: kynurenine production, fold change vs DMSO IFNg/TNF control; higher = more kynurenine produced (less inhibition). The settings on record: pre-treatment time: 18 h then 24 h IFNg/TNF. An outline of the steps: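 MDA-MB-231 cells (7 × 10^4/well, 96-well plates, seeded 24 h earlier) were pre-treated 18 h with each natural product in 0.1% DMSO, then stimulated 24 h with IFNγ (1 U/ml) and TNF (6.25 ng/ml) at 37°C. Supernatant kynurenine was read at 492 nm after trichloroacetic acid and p-dimethylaminobenzaldehyde treatment, against 0–100 μM standards. Kynurenine production is the fold change over cytokine-stimulated vehicle wells on the same plate, averaged over duplicate plates in the first screening round.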

Molecules are shown by their SMILES. ± gives the standard deviation of the averaged measurements.
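For cell viability relative to vehicle unstimulated control in this document: viability of the cells left after supernatant collection, read with Deep Blue dye added for 4 h, as absorbance at 570 nm minus 600 nm.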

Consider `C[C@H](CC[C@@H](O[C@@H]1O[C@H](CO[C@@H]2O[C@H](CO)[C@@H](O)[C@H](O)[C@H]2O)[C@@H](O)[C@H](O)[C@H]1O[C@@H]1O[C@H](CO)[C@@H](O)[C@H](O)[C@H]1O)C(C)(C)O)[C@H]1CC[C@@]2(C)[C@@H]3CC=C4[C@@H](CC[C@H](O[C@@H]5O[C@H](CO[C@@H]6O[C@H](CO)[C@@H](O)[C@H](O)[C@H]6O)[C@@H](O)[C@H](O)[C@H]5O)C4(C)C)[C@]3(C)[C@H](O)C[C@]12C` [Mogroside V] (compound dose: 10 uM), for which the cell viability in the assay with MDA-MB-231 [1] worked out at 0.989 ± 0.021. Further, the kynurenine production in the assay on MDA-MB-231 [2] was 0.968 ± 0.19.
As for `O=C(O)/C=C/c1ccccc1` [Trans-cinnamic acid] (compound dose: 10 uM), the cell viability in the assay on MDA-MB-231 [1] was determined as 1.02 ± 0.019. In addition, the kynurenine production with MDA-MB-231 [2] was 0.882 ± 0.022.
Take `COc1ccc2c(c1O)C(Cc1ccc(O)cc1)[N+](C)(C)CC2` (configuration not stated) [Oblongine] (compound dose: 10 uM): the cell viability in the assay with MDA-MB-231 [1] is 0.969 ± 0.037. Also, the kynurenine production in the assay with MDA-MB-231 [2] was found to be 1.03 ± 0.071.
Take `C=C(C)[C@@H]1CC[C@]2(C(=O)O)CC[C@]3(C)[C@H](CC[C@@H]4[C@@]5(C)CC[C@H](O[C@@H]6OC[C@H](O)[C@H](O)[C@H]6O[C@@H]6O[C@@H](C)[C@H](O)[C@@H](O)[C@H]6O)[C@@](C)(CO)[C@@H]5CC[C@]43C)[C@@H]12` [Pulchinenoside A] (compound dose: 10 uM): the cell viability in the assay on MDA-MB-231 [1] is 1.04 ± 0.051. Moreover, the kynurenine production in the assay on MDA-MB-231 [2] came to 0.878 ± 0.057.
In the same order, the values of `C=C1C[C@@]23CC[C@H]4[C@@](C)(CCC[C@@]4(C)C(=O)O)[C@@H]2CC[C@]1(O)C3` [Steviol] (compound dose: 10 uM) are 1.1 ± 0.014 and 0.964 ± 0.38.
For `COc1cc2c(=O)c3c(O)c([C@@H]4O[C@H](CO[C@@H]5OC[C@](O)(CO)[C@H]5O)[C@@H](O)[C@H](O)[C@H]4O)c(O)cc3oc2cc1O` [Polygalaxanthone III] (compound dose: 10 uM), in that order: 1 ± 0.048 and 1.01 ± 0.037.
For `CC(/C=C/C=C(\C)C(=O)O[C@@H]1O[C@H](CO)[C@@H](O)[C@H](O)[C@H]1O)=C\C=C\C=C(C)\C=C\C=C(/C)C(=O)O[C@@H]1O[C@H](CO[C@@H]2O[C@H](CO)[C@@H](O)[C@H](O)[C@H]2O)[C@@H](O)[C@H](O)[C@H]1O` [Crocin II] (compound dose: 10 uM), in that order: 0.987 ± 0.09 and 0.907 ± 0.13.
As for `CC(=O)OCC1=C[C@@H]2OC(=O)C3=CO[C@@H](O[C@@H]4O[C@H](CO)[C@@H](O)[C@H](O)[C@H]4O)[C@H]1[C@@H]32` [Asperuloside] (compound dose: 10 uM), the cell viability in the assay on MDA-MB-231 [1] stood at 0.983 ± 0.03. Further, in the assay with MDA-MB-231 [2], the kynurenine production stood at 0.923 ± 0.15.
For `COC(=O)C1=CO[C@@H](O[C@@H]2O[C@H](CO)[C@@H](O)[C@H](O)[C@H]2O)[C@@H]2[C@H](C)O[C@@H](O)C[C@H]12` [Morroniside] (compound dose: 10 uM), in that order: 1.015 ± 0.0011 and 1.22 ± 0.21.
In the same order, the values of `C=C(C)[C@@H]1CC[C@]2(CO)CC[C@]3(C)[C@H](CC[C@@H]4[C@@]5(C)CC[C@H](O)C(C)(C)[C@@H]5CC[C@]43C)[C@@H]12` [Betulin] (compound dose: 2 uM) are 0.842 ± 0.04 and 0.826 ± 0.13.
Turning to `C/C1=C\C(=O)c2c(C)coc2C/C(C)=C/CC1` [Furanodienone] (compound dose: 10 uM), the cell viability in the assay on MDA-MB-231 [1] came out at 0.949 ± 0.065. In addition, the kynurenine production in the assay on MDA-MB-231 [2] was determined as 0.759 ± 0.13.
Take `CC1(C)CC[C@]2(C(=O)O)CC[C@]3(C)C(=CC[C@@H]4[C@@]5(C)C[C@@H](O)[C@H](O)C(C)(C)[C@@H]5CC[C@]43C)[C@@H]2C1` [Maslinic acid] (compound dose: 10 uM): in the assay on MDA-MB-231 [1], the cell viability was determined as 0.962 ± 0.032. The kynurenine production with MDA-MB-231 [2] is 0.876 ± 0.12.
In the same order, the values of `C=C1[C@H](OC(C)=O)[C@@H](OC(C)=O)[C@@H](OC(C)=O)C(C)(C)/C=C/[C@H](C)[C@H](OC(C)=O)[C@@]2(O)C[C@@](C)(OC(C)=O)[C@H](OC(=O)c3ccccc3)[C@@H]2[C@H]1OC(C)=O` [Jatrophane 2] (compound dose: 10 uM) are 1.08 ± 0.062 and 0.926 ± 0.049.
`C=C1CCC[C@]2(C)CC[C@@H](C(C)(C)O)C[C@@H]12` [Beta-Eudesmol] (compound dose: 10 uM): the cell viability in the assay with MDA-MB-231 [1] stood at 1.077 ± 0.0077. For the same molecule, the kynurenine production in the assay on MDA-MB-231 [2] was determined as 0.904 ± 0.14.
For `C[C@@H]1O[C@@H](O[C@H]2[C@H](O[C@H]3CC[C@@]4(C)[C@@H](CC[C@]5(C)[C@@H]4CC=C4[C@@H]6CC(C)(C)CC[C@]6(C(=O)O)CC[C@]45C)[C@]3(C)CO)OC[C@H](O[C@@H]3O[C@H](CO)[C@@H](O)[C@H](O)[C@H]3O)[C@@H]2O)[C@H](O)[C@H](O)[C@H]1O` [Pulsatilla saponin D] (compound dose: 10 uM), in that order: 0.145 ± 0.0044 and 0.141 ± 0.07.
For `CC1=CC[C@@](O)(C(C)C)CC1` [Terpinen-4-ol] (compound dose: 10 uM), in that order: 1.12 ± 0.0039 and 0.984 ± 0.17.
For `C/C1=C\[C@@H]2[C@H](CC/C(C)=C/CC(=O)/C(C)=C/CC1)C2(C)C` [5-ketocasbene/9-ketocasbene] (compound dose: 10 uM), in that order: 1.155 ± 0.0076 and 1.03 ± 0.12.
For the molecule `CC(C)=CCC[C@H](C)CC=O` [(S)-(-)-Citronellal] (compound dose: 10 uM), the cell viability in the assay on MDA-MB-231 [1] is 1.04 ± 0.05. The kynurenine production in the assay on MDA-MB-231 [2] turned out to be 1.14 ± 0.18.
In the same order, the values of `C[C@H](CC[C@@H](O[C@@H]1O[C@H](CO[C@@H]2O[C@H](CO)[C@@H](O)[C@H](O)[C@H]2O)[C@@H](O)[C@H](O)[C@H]1O)C(C)(C)O)[C@H]1CC[C@@]2(C)[C@@H]3CC=C4[C@@H](CC[C@H](O[C@@H]5O[C@H](CO)[C@@H](O)[C@H](O)[C@H]5O)C4(C)C)[C@]3(C)[C@H](O)C[C@]12C` [Mogroside III] (compound dose: 10 uM) are 0.857 ± 0.018 and 0.997 ± 0.13.
For `C[C@@H]1O[C@@H](O[C@H]2[C@H](OC(=O)[C@]34CCC(C)(C)C[C@H]3C3=CC[C@@H]5[C@@]6(C)C[C@H](O)[C@H](O[C@@H]7O[C@H](CO)[C@@H](O)[C@H](O)[C@H]7O)C(CO)(CO)[C@@H]6CC[C@@]5(C)[C@]3(C)C[C@H]4O)OC[C@H](O)[C@@H]2O)[C@H](O)[C@H](O)[C@H]1O[C@@H]1OC[C@@H](O)[C@H](O[C@@H]2OC[C@](O)(CO)[C@H]2O)[C@H]1O` [Platycodin D] (compound dose: 10 uM), in that order: 0.609 ± 0.21 and 0.354 ± 0.065.
For `CC(=O)O[C@@H](C[C@@H](C)C1=C2C[C@H](O)[C@H]3[C@@]4(C)CCC(=O)C(C)(C)[C@@H]4CC[C@]3(C)[C@@]2(C)CC1=O)[C@H]1OC1(C)C` [Alisol C 23-acetate] (compound dose: 10 uM), in that order: 0.975 ± 0.008 and 0.989 ± 0.024.
Consider `CSC(=O)OCC1=C[C@@H]2OC(=O)C3=CO[C@@H](O[C@@H]4O[C@H](CO)[C@@H](O)[C@H](O)[C@H]4O)[C@H]1[C@@H]32` [Paederoside] (compound dose: 10 uM), for which the cell viability in the assay with MDA-MB-231 [1] stood at 1.14 ± 0.027. Also, in the assay on MDA-MB-231 [2], the kynurenine production is 0.937 ± 0.11.
Regarding `C=C(C)[C@H]1C=C[C@@](C)(O)CC1` [cis-Isolimonenol] (compound dose: 10 uM), in the assay on MDA-MB-231 [1], the cell viability came out at 0.972 ± 0.02. In the assay on MDA-MB-231 [2], the kynurenine production was determined as 0.813 ± 0.11.
Turning to `CC(=O)O[C@]12CCC(C)=CC[C@]13CC[C@H]2[C@@](C)(/C=C/C=C(\C)C(=O)O)OC3=O` [Pseudolaric Acid  A] (compound dose: 10 uM), the cell viability in the assay on MDA-MB-231 [1] came to 0.834 ± 0.11. Also, in the assay on MDA-MB-231 [2], the kynurenine production worked out at 0.449 ± 0.12.
In the same order, the values of `C=C1C[C@@]23CC[C@H]4[C@@](C)(CCC[C@@]4(C)C(=O)O[C@@H]4O[C@H](CO)[C@@H](O)[C@H](O[C@@H]5O[C@H](CO)[C@@H](O)[C@H](O)[C@H]5O)[C@H]4O[C@@H]4O[C@H](CO)[C@@H](O)[C@H](O)[C@H]4O)[C@@H]2CC[C@]1(O[C@@H]1O[C@H](CO)[C@@H](O)[C@H](O[C@@H]2O[C@H](CO)[C@@H](O)[C@H](O)[C@H]2O)[C@H]1O[C@@H]1O[C@H](CO)[C@@H](O)[C@H](O)[C@H]1O)C3` [Rebaudioside M] (compound dose: 10 uM) are 0.939 ± 0.012 and 0.742 ± 0.12.
For `CC(=O)OCc1cocc2c(C=O)ccc1-2` [Baldrinal] (compound dose: 10 uM), in that order: 1.006 ± 0.006 and 0.785 ± 0.064.
Take `C=C(C)[C@@H]1CC[C@]2(C(=O)O[C@@H]3O[C@H](CO[C@@H]4O[C@H](CO)[C@@H](O[C@@H]5O[C@@H](C)[C@H](O)[C@@H](O)[C@H]5O)[C@H](O)[C@H]4O)[C@@H](O)[C@H](O)[C@H]3O)CC[C@]3(C)[C@H](CC[C@@H]4[C@@]5(C)CC[C@H](O[C@@H]6OC[C@H](O)[C@H](O)[C@H]6O[C@@H]6O[C@@H](C)[C@H](O)[C@@H](O)[C@H]6O)[C@@](C)(CO)[C@@H]5CC[C@]43C)[C@@H]12` [Pulchinenoside C] (compound dose: 10 uM): in the assay with MDA-MB-231 [1], the cell viability was determined as 0.9971 ± 0.0034. Moreover, the kynurenine production in the assay with MDA-MB-231 [2] was found to be 1.03 ± 0.18.
For `CC(CCC(OC1OC(COC2OC(CO)C(O)C(O)C2O)C(O)C(O)C1OC1OC(CO)C(O)C(O)C1O)C(C)(C)O)C1CCC2(C)C3CC=C4C(CCC(OC5OC(COC6OC(CO)C(O)C(O)C6O)C(O)C(O)C5O)C4(C)C)C3(C)C(=O)CC12C` (configuration not stated) [11-oxo-mogroside V] (compound dose: 10 uM), in that order: 1.1 ± 0.12 and 1.33 ± 0.053.
For the molecule `CC1(C)[C@@H](O[C@H]2O[C@H](C(=O)O)[C@@H](O)[C@H](O)[C@H]2O[C@@H]2O[C@H](C(=O)O)[C@@H](O)[C@H](O)[C@H]2O)CC[C@]2(C)[C@H]3C(=O)C=C4[C@@H]5C[C@@](C)(C(=O)O)CC[C@]5(C)CC[C@@]4(C)[C@]3(C)CC[C@@H]12` [Glycyrrhizic acid] (compound dose: 10 uM), the cell viability in the assay with MDA-MB-231 [1] was 1.05 ± 0.075. In addition, in the assay with MDA-MB-231 [2], the kynurenine production is 0.842 ± 0.057.
`COC(=O)C1=CO[C@@H](O[C@@H]2O[C@H](CO)[C@@H](O)[C@H](O)[C@H]2O)[C@@H]2C(CO)=CC[C@H]12` [Geniposide] (compound dose: 10 uM): in the assay with MDA-MB-231 [1], the cell viability stood at 0.947 ± 0.031. For the same molecule, in the assay on MDA-MB-231 [2], the kynurenine production was found to be 0.939 ± 0.023.
With `CC(=O)O[C@@]12CO[C@@H]1C[C@H](O)[C@@]1(C)C(=O)[C@H](O)C3=C(C)[C@@H](OC(=O)[C@H](O)[C@@H](NC(=O)OC(C)(C)C)c4ccccc4)C[C@@](O)([C@@H](OC(=O)c4ccccc4)[C@H]21)C3(C)C` [Docetaxel] (compound dose: 10 uM), the cell viability in the assay with MDA-MB-231 [1] worked out at 0.923 ± 0.067. In the assay with MDA-MB-231 [2], the kynurenine production amounted to 0.758 ± 0.051.
